From PubChem BioAssay (Tox21)
Values joined by “and” are separate entries in the source; they are usually repeats but may differ in a detail not shown here. Identical values can stand only once. Inconclusive results are not listed. Some structures have more than one record in an assay (separate samples or runs), and their calls can disagree. Active and inactive are the calls of the source. Unless noted, calls come from the whole dose curve; as a rule, active = well fitted curve in the direction sought with a large enough effect in the repeat runs; inconclusive = weak or mixed curves; inactive = no such curve, though single readings can be large; an effect the other way counts as inactive or inconclusive.

Key:
[1] = qHTS assay to identify small molecule agonists of the progesterone receptor (PR) signaling pathway - cell viability counter screen (AID 1346799; calls by dose curve; note: nearly all actives have a fitted effect of over 45% in size; note: potency is the fitted concentration of half-maximal effect)
Method in brief: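 Counter screen for cytotoxicity: compound-treated PR-UAS-bla HEK293T cells (16 hr, 37C, 5% CO2) were assayed with CellTiter-Glo, luminescence measured after 30 min at room temperature.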

[2] = qHTS assay to identify small molecule agonists of the TGF-beta/Smad signaling pathway (AID 1346859; active = well fitted activation curve with a large enough effect in the signal ratio in the repeat runs, not every such curve was filed as active; the % refers to the signal ratio; note: series mostly up to about 77 µM)
Method in brief: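 Smad-responsive beta-lactamase reporter cells (HEK 293T) received compounds from DMSO stocks after overnight attachment, were incubated 5 hr, then treated 2 hr with FRET substrate before dual-emission fluorescence measurement (405 nm excitation).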

[3] = molecular target: Thyrotropin-releasing hormone receptor (Homo sapiens) (UniProt P34981); test: qHTS assay to identify small molecule antagonists of the thyrotropin-releasing hormone receptor (TRHR) signaling pathway (AID 1346877; active = well fitted inhibition curve with a large enough effect in the repeat runs, not every such curve was filed as active; note: potency is the fitted concentration of half-maximal effect)
Method in brief: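 HEK293/TRHR cells, 18 h, 37 °C; Ca2+ dye 2 h; cpd 5 min RT; TRH 1 nM final; fluorescence read 3 min, 1 s intervals; 15 concs, triplicate.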

[4] = molecular target: Thyrotropin-releasing hormone receptor (Homo sapiens) (UniProt P34981); test: qHTS assay to identify small molecule agonists of the thyrotropin-releasing hormone receptor (TRHR) signaling pathway (AID 1346891; calls by dose curve; note: potency is the fitted concentration of half-maximal effect;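 for activation: HEK293 cells expressing TRHR with calcium dye readout; series mostly up to about 58 µM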)
Method in brief: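 Agonist-mode calcium mobilisation screen: TRHR-transfected HEK293 cells cultured overnight (18 h), dye-loaded for 2 h at 37 °C, exposed to compounds, and monitored by fluorescence for 3 min.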

[5] = Human pregnane X receptor (PXR) small molecule agonists, qHTS cell viability counter screen (AID 1346977); note: nearly all actives have a fitted effect of over 50% in size; note: potency is the fitted concentration of half-maximal effect
Method in brief: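 Measures live-cell protease fluorescence (CellTiter-Fluor) in PXR-Luc HepG2 cells treated 24hr with compounds at 37C. Cells had 5hr to attach before pin transfer of DMSO solutions.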

[6] = Caspase-3/7 induction in HepG2 cells by small molecules, qHTS assay (AID 1346978); note: nearly all actives have a fitted effect of over 15% in size; note: potency is the fitted concentration of half-maximal effect
Method in brief: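 Wild-type HepG2 cells (2,000/well) were settled 5 h at 37 C, 5% CO2, then exposed to compounds in DMSO for 17 h. Caspase-3/7 activity was read by luminescence 30 min after adding Caspase-Glo 3/7 reagent at room temperature.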

[7] = Caspase-3/7 induction in CHO-K1 cells by small molecules, qHTS cell viability counter screen (AID 1346979); note: nearly all actives have a fitted effect of over 35% in size; note: potency is the fitted concentration of half-maximal effect
Method in brief: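 In the same wells as the caspase read, viability of compound-treated wild-type CHO-K1 cells was assessed using CellTiter-Fluor, added after 16hr at 37C and measured by fluorescence following 1hr further incubation.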

[8] = molecular target: Nuclear receptor subfamily 1 group I member 2 (Homo sapiens) (UniProt O75469); test: Human pregnane X receptor (PXR) small molecule agonists, qHTS assay (AID 1346982); note: nearly all actives have a fitted effect of over 35% in size; note: potency is the fitted concentration of half-maximal effect
Method in brief: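 HepG2 PXR-Luc reporter line, 5% charcoal-stripped FBS; 5 hr pre-incubation, compound (DMSO) 24 hr at 37 C/5% CO2; ONE-Glo 30 min RT; luminescence read-out.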

[9] = molecular target: Cytochrome P450 2D6 (Homo sapiens) (UniProt P10635); test: Cytochrome P450 Family 2 Subfamily D Member 6 (CYP2D6) small molecule antagonists: luciferase reporter qHTS assay (AID 1671196); note: nearly all actives have a fitted effect of over 50% in size; note: potency is the fitted concentration of half-maximal effect
Method in brief: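 Luminogenic proluciferin substrate, CYP2D6 enzyme; 10 min RT preincubation with compound, NADPH regeneration system added, 1 h RT. Stop/detection reagent, 20 min RT, luminescence read (RLU). Signal proportional to CYP activity.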

[10] = molecular target: Cytochrome P450 2C9 (Homo sapiens) (UniProt P11712); test: Cytochrome P450 Family 2 Subfamily C Member 9 (CYP2C9) small molecule antagonists: luciferase reporter qHTS assay (AID 1671198); note: nearly all actives have a fitted effect of over 50% in size; note: potency is the fitted concentration of half-maximal effect
Method in brief: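 CYP2C9 activity was measured with a P450-Glo proluciferin substrate. Enzyme–substrate mix was held with compound for 10 min at room temperature, then NADPH regeneration solution was added for 1 h at 37C. Luciferin product was read as luminescence.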

[11] = qHTS assay to identify small molecule antagonists of the TGF-beta/Smad signaling pathway - cell viability counter screen (AID 1346824); note: nearly all actives have a fitted effect of over 50% in size; note: potency is the fitted concentration of half-maximal effect
Method in brief: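 SBE-bla HEK 293T cells were plated overnight at 37 C, then given compounds in DMSO plus TGF-beta1 (added as 0.25 ng/mL solution) for 5 hr. After the bla read, CellTiter-Glo was added to the same wells and luminescence read after 30 min at room temperature.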

[12] = qHTS assay to identify small molecule agonists of the TGF-beta/Smad signaling pathway - cell viability counter screen (AID 1346829); note: nearly all actives have a fitted effect of over 45% in size; note: potency is the fitted concentration of half-maximal effect
Method in brief: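 HEK 293T SBE-bla line, 5 hr compound exposure at 37 C, multiplexed CellTiter-Glo viability read by luminescence.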

[13] = Caspase-3/7 induction in CHO-K1 cells by small molecules, qHTS assay (AID 1346980); note: nearly all actives have a fitted effect of over 15% in size; note: potency is the fitted concentration of half-maximal effect
Method in brief: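 Wild-type cells were seeded at 1,500 per well and settled 5 hr at 37 C, 5% CO2, then exposed to DMSO-dissolved compounds for 17 hr. Caspase-Glo 3/7 reagent was added, and luminescence was read after 30min at room temperature.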

[14] = molecular target: Cytochrome P450 2C19 (Homo sapiens) (UniProt P33261); test: Cytochrome P450 Family 2 Subfamily C Member 19 (CYP2C19) small molecule antagonists: luciferase reporter qHTS assay (AID 1671197); note: nearly all actives have a fitted effect of over 65% in size; note: potency is the fitted concentration of half-maximal effect
Method in brief: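 First, compounds are pinned into enzyme-substrate mix and held 10 min at room temperature. Second, NADPH regeneration solution is added and plates incubate 1 h at 37C. Third, detection reagent is added and luminescence read after 20 min.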

[15] = Caspase-3/7 induction in HepG2 cells by small molecules, qHTS cell viability counter screen (AID 1346981); note: nearly all actives have a fitted effect of over 30% in size; note: potency is the fitted concentration of half-maximal effect
Method in brief: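 Fluorescence read-out of live-cell protease activity (CellTiter-Fluor) after 1 hr with reagent. This was measured in the same wells as the caspase-3/7 luminescence, on HepG2 cells exposed to DMSO-dissolved compounds for 16 hr at 37 C.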

[16] = molecular target: Nuclear receptor subfamily 1 group I member 2 (Homo sapiens) (UniProt O75469); test: CYP3A4 induction through human pregnane X receptor (PXR) by small molecules, qHTS assay (AID 1346984); note: nearly all actives have a fitted effect of over 40% in size
Method in brief: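 HepG2-derived DPX-2 line carrying PXR plus a CYP3A4-promoter luciferase reporter; cells plated 5 hr, compound-exposed 24 hr at 37C. CYP3A4 activity probed with 3uM (final) Luciferin-IPA for 3hr, then luciferase read after One-Glo.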

[17] = molecular target: Nuclear receptor subfamily 1 group I member 2 (Homo sapiens) (UniProt O75469); test: Human pregnane X receptor (PXR) activation by small molecules, qHTS assay (AID 1346985); note: nearly all actives have a fitted effect of over 40% in size
Method in brief: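 DPX-2 cells (HepG2 co-transfected with a PXR response element and a CYP3A4-promoter luciferase construct) were seeded at 2,000 per well, rested 5 hr at 37C, then exposed to DMSO-dissolved compounds for 24 hr. Activation was read as luciferase luminescence.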

Measured: Potency

Chain of Nuclear receptor subfamily 1 group I member 2 (Homo sapiens) (O75469 whole entry, looked up): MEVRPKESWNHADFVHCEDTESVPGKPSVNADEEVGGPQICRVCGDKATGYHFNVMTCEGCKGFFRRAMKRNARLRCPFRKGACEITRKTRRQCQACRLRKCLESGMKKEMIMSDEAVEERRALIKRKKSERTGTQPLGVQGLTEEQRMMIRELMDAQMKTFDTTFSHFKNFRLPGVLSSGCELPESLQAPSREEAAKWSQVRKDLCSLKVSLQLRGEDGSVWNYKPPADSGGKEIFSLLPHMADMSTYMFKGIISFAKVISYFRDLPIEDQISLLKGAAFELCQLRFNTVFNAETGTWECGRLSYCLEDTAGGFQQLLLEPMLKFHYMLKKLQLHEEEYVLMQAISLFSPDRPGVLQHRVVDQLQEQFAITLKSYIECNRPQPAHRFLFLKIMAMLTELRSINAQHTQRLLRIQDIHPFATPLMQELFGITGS
Chain of Thyrotropin-releasing hormone receptor (Homo sapiens) (P34981 whole entry, looked up): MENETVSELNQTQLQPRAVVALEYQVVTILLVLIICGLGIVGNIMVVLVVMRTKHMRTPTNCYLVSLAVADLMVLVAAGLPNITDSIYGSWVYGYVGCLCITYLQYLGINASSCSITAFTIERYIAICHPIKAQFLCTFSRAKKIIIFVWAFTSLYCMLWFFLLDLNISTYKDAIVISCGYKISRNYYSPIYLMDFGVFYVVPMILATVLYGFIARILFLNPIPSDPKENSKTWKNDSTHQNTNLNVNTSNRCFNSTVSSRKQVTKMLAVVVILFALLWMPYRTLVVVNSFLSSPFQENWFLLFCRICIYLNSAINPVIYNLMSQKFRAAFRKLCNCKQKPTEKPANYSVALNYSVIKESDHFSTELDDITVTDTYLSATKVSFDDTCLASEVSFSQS
Chain of Cytochrome P450 2C19 (Homo sapiens) (P33261 whole entry, looked up): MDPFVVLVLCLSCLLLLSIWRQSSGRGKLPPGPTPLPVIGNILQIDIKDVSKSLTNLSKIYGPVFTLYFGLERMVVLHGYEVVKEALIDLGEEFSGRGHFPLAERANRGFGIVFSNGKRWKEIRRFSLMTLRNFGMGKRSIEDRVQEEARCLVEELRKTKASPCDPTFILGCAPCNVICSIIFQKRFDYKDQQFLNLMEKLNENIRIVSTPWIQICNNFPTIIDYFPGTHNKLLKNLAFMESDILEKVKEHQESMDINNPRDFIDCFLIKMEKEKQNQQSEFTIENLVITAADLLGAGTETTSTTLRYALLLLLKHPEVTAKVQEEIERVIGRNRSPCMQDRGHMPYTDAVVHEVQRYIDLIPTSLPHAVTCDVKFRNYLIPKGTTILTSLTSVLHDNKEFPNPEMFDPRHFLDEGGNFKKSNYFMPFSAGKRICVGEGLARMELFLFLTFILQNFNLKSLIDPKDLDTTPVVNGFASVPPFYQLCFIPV
Chain of Cytochrome P450 2C9 (Homo sapiens) (P11712 whole entry, looked up): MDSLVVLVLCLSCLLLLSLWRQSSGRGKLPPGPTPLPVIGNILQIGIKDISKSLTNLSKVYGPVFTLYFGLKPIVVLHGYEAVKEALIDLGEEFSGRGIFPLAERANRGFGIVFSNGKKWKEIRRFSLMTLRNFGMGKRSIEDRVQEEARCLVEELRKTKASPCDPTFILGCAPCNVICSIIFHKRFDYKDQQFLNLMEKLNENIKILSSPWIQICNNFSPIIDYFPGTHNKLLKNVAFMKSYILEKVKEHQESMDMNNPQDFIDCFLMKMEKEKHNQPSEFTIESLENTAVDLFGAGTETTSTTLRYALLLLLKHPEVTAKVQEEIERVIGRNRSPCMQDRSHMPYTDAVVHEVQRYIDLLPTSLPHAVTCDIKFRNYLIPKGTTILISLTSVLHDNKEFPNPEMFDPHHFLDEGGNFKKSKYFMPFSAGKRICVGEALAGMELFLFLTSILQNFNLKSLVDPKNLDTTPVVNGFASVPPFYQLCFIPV
Chain of Cytochrome P450 2D6 (Homo sapiens) (P10635 whole entry, looked up): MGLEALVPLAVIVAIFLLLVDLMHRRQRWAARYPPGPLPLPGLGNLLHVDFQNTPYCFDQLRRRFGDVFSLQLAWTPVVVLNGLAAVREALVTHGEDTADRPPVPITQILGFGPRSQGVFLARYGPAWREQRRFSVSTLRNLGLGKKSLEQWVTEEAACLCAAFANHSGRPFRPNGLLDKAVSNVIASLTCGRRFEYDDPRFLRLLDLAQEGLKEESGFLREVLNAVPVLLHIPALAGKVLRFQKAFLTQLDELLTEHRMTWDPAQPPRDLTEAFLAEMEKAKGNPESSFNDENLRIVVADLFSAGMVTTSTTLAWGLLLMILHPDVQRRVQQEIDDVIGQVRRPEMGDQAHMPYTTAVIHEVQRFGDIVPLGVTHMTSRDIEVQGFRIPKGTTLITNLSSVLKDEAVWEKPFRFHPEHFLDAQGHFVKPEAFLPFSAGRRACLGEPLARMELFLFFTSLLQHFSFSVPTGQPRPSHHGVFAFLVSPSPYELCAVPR

CCN(CC)CCOc1ccc(C(O)(Cc2ccc(Cl)cc2)c2ccc(C)cc2)cc1 (stereo not given)
inactive: [2] | [3] | [4] | [9]
active: [1] 23.7 µM | [5] 26.6 µM | [6] 33.5 µM | [7] 26.6 µM | [8] 9.44 µM | [10] 38.9 µM

C[n+]1c2cc(N)ccc2cc2ccc(N)cc21 (tested in a mixture with another compound)
active: [4] 7.56 µM | [6] 9.44 µM | [9] 15.5 µM | [14] 38.9 µM
inactive: [11] | [12] | [3] | [13] | [10]

CC(C)(C)CC(C)(C)c1ccccc1O
active: [11] 31.1 µM | [12] 49.2 µM | [5] 70.8 µM | [6] 48.8 µM | [7] 61.4 µM | [15] 61.4 µM | [8] 21.8 µM | [10] 17.9 µM
inactive: [14]

CC=O
inactive: [15] | [10]
active: [1] 45.3 µM | [11] 25.7 µM | [12] 28.8 µM | [5] 5.7 µM | [7] 4.03 µM | [8] 4.53 µM | [9] 8.34 µM

C=C[C@](C)(O)CC[C@@H]1[C@@]2(C)CCCC(C)(C)[C@@H]2CC[C@@]1(C)O
active: [6] 68.6 µM | [7] 54.5 µM | [8] 9.69 µM | [10] 3.17 µM
inactive: [12] | [2] | [13]

CCCCCCCC/C=C\CCCCCCCC(=O)NCc1ccc(O)c(OC)c1
active: [14] 15.5 µM
not listed: [1] | [3] | [4] | [9] | [10]
inactive: all other assays above

O=C(Nc1ccc(Cl)cc1)Nc1ccc(Cl)c(C(F)(F)F)c1
active: [12] 15.1 µM | [5] 7.5 µM | [7] 11.9 µM | [15] 29.8 µM | [8] 9.44 µM | [14] 17.4 µM | [10] 13.8 µM
inactive: [2] | [3] | [4] | [6]

CCCCCCCCCCOCC(O)CN (stereo not given)
active: [1] 29.8 µM | [5] 26.6 µM | [6] 29.8 µM | [9] 6.92 µM | [10] 13.8 µM
inactive: [11] | [3] | [4] | [8]

Nc1ccc2cc3ccc(N)cc3nc2c1
inactive: [11] | [12] | [10]
active: [3] 33.8 µM | [4] 15.5 µM and 13.5 µM | [6] 30.6 µM and 29.8 µM | [13] 4.86 µM and 11.9 µM | [9] 39.9 µM
71 µM (active) and inactive: [14]

CN(C)CCCN1c2ccccc2Sc2ccc(C(F)(F)F)cc21
inactive: [1] | [11] | [12] | [10]
active: [9] 0.617 µM | [14] 4.36 µM

O=C(c1ccccc1)c1cc(Cl)ccc1O
active: [9] 37.9 µM | [14] 1.9 µM | [10] 33.8 µM
not listed: [1] | [8] | [16] | [17]
inactive: all other assays above

CCCCCCCCCCCCOC(=O)c1cc(O)c(O)c(O)c1
61.4 µM (active) and inactive: [12]
inactive: [2] | [13]
active: [1] 60.9 µM | [5] 60.9 µM and 61.1 µM | [6] 60.9 µM and 68.6 µM | [15] 60.9 µM | [8] 24.2 µM and 21.7 µM | [9] 28.2 µM and 31.7 µM | [14] 25.1 µM and 20 µM | [10] 9.99 µM and 28.3 µM

CC(=O)OC(OC(C)=O)c1ccc([N+](=O)[O-])o1
inactive: [13]
active: [5] 49.4 µM | [7] 15.6 µM | [15] 62.2 µM | [14] 16.2 µM
